High-throughput results (PubChem BioAssay)
Nrf2 ARE act = activators of Nrf2 (ARE) signaling; Potency, µM (titrated, usually from 46.1 µM), most hits filed as activators; 410,000 compounds, 0.31% hits; AREc32 ARE-luciferase reporter (MCF7-derived line), luminescence, 24 h; further: nearly all actives have a fitted effect of over 65% in size
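Reporter line AREc32 (ARE-Fluc), seeded overnight in OPTI-MEM with 5% FBS; compound pin-transferred, 24 hr at 37 deg C, 5% CO2; luminescent read-out.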
ATXN2 expr inh = inhibitors of ATXN2 expression; HEK-293 ATXN2-luciferase reporter, luminescence, 24 h; Potency, µM (doses to about 57 µM), hits mostly inhibitors; 360,000 compounds, 0.72% hits; further: nearly all actives have a fitted effect of over 55% in size
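qHTS (up to 57 uM final) was run with 24 h compound exposure of reporter cells at 37 °C. Each well was multiplexed: SteadyGlo luminescence measured ATXN2-luciferase expression after a fluorogenic Gly-Phe-AFC viability readout (25 uM final).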
A549 tox = counter-screen for Nrf2 inhibitors: cytotoxicity in A549 cells; AID 504648; A549 ARE-Fluc cells, CellTiter-Fluor viability, 18-24 h; 390,000 compounds, 0.16% hits; Potency, µM (top dose mostly 46 µM), hits mostly inhibitors
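Cytotoxicity counterscreen: CellTiter-Fluor fluorescence was measured in A549 ARE_Fluc cells after 18-24 h of compound exposure in a concentration series. The subsequent BugLite luminescent read reports ARE-luciferase activity.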
S2 tox = reduces viability in counter-screen for ATXN expression inhibitors. S2 cells (HEK-293 line with an ATXN2-luciferase reporter) viability, CellTiter-Fluor protease fluorescence, 24 h. Potency, µM (doses to about 56.7 µM), actives largely listed as cytotoxic. 400,000 compounds, 0.49% hits. AID 651635; further: nearly all actives have a fitted effect of over 40% in size
Nrf2 inh = blocks Nrf2 signaling; Potency, µM (titrated, usually from 46 µM), actives largely listed as inhibitors; 360,000 compounds, 2.1% hits; A549 ARE-Fluc reporter, luciferase luminescence, 18-24 h; AID 504444; further: nearly all actives have a fitted effect of over 60% in size
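Quantitative HTS in A549 cells stably bearing an antioxidant response element-firefly luciferase construct. Inhibition of Nrf2-driven transcription was scored by luminescence after 18-24 h of compound exposure at 37 °C.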
Of the large screens only hits and unclear results are named; the others gave an inactive call. Compounds with a hit are over-represented: about 2.9% of the library has one in this group of screens. The call rests on the fitted dose curve; in most records, active means well fitted curve in the direction sought with a large enough effect; inconclusive means small, poorly fitted or top-dose-only effect, or another doubt; inactive means no such curve, though single readings can be large; an effect the other way counts as inactive or inconclusive.

Cc1noc2ncnc(NCc3cccc(Cl)c3)c12	Nrf2 inh inconclusive
COc1ccc(C(=O)c2no[n+]([O-])c2C(=O)c2ccc(OC)cc2)cc1	ATXN2 expr inh inconclusive, S2 tox 28µM, Nrf2 inh inconclusive
O=C(NNc1ccccc1Br)C(O)(c1cccc(C(F)(F)F)c1)c1cccc(C(F)(F)F)c1	ATXN2 expr inh inconclusive, A549 tox inconclusive, Nrf2 inh inconclusive (no result: S2 tox)
Cn1c(=O)n(C)c2cc(NS(=O)(=O)c3ccc(Cl)cc3)c(NCc3ccccc3)cc21	Nrf2 ARE act inconclusive, Nrf2 inh inconclusive
CCOc1ccccc1C(=O)NC1CCN(CC(=O)Nc2cc(OC)ccc2OC)CC1	S2 tox inconclusive, Nrf2 inh 23µM (no result: ATXN2 expr inh)
CCOc1ccc(N(CC(=O)Nc2cccc(Cl)c2)S(=O)(=O)c2c(C)noc2C)cc1	A549 tox inconclusive, S2 tox inconclusive, Nrf2 inh 23.1µM
Cc1ccc(C)c(NC(=O)CCCCCN2C(=O)[C@@H]3Cc4ccccc4CN3C2=O)c1	none
COc1ccc([N+](=O)[O-])cc1NC(=O)C(C)c1ccccc1 (configuration not stated)	none
CCC(=O)OC1(C(C)=O)CCC2C3CCC4=CC(=O)CCC4(C)C3CCC21C (configuration not stated)	ATXN2 expr inh 20µM, S2 tox inconclusive, Nrf2 inh 1.2µM
COc1ccc(-c2noc(-c3cccnc3N3CCN(c4ccc(OC)cc4)CC3)n2)cc1	none
CCCCCCCCCCCCCC[N+](C)(C)C	ATXN2 expr inh 22.4µM, S2 tox inconclusive (no result: Nrf2 ARE act, A549 tox, Nrf2 inh)
COc1ccc(N2CCN(CCCNC(=O)C3CCC(CNc4nc(=S)[nH]c5ccccc45)CC3)CC2)cc1 (configuration not stated)	A549 tox inconclusive, Nrf2 inh 6.5µM
COc1ccc(OCc2cccc(C(=O)NN)c2)cc1	ATXN2 expr inh 2.24µM, Nrf2 inh inconclusive
Cc1cc2c(c(-c3cnccn3)c1)OC(CNC(=O)c1ccccc1C(F)(F)F)C2 (configuration not stated)	none (no result: Nrf2 ARE act, ATXN2 expr inh, A549 tox, Nrf2 inh)
CN1CCCCc2c1nc1ccccc1c2N (tested in a mixture with another compound)	none
CCCSc1nc2c(c(=O)[nH]1)C(c1ccc(O)c(OCC)c1)CC(=O)N2 (configuration not stated)	none
Cc1cccc(N/C=C/c2onc(C)c2[N+](=O)[O-])c1	Nrf2 ARE act inconclusive, Nrf2 inh inconclusive
Cc1ccc[n+](C(C)C(=O)c2ccc(Cl)cc2)c1 (configuration not stated)	none
O=C(Cn1ncc(Cl)c(Cl)c1=O)N1CCc2ccccc21	Nrf2 ARE act inconclusive, ATXN2 expr inh inconclusive (no result: S2 tox)
Cc1ccc(C(=O)Nc2nc3c(s2)CCCC3)o1	Nrf2 inh inconclusive
O=C(CN(CCc1ccccc1)S(=O)(=O)c1ccccc1)NCc1ccc(Cl)cc1	S2 tox inconclusive, Nrf2 inh 20.6µM
COc1ccc(/C=N/Nc2nnc(-c3ncc[nH]3)c3ccccc23)cc1	none
CN(C)CCNC(=O)c1ccccc1	none
CC(NC(=O)COC(=O)CSCc1ccccc1)c1ccccc1 (configuration not stated)	none
Cc1ccc(NC(=O)c2ccc(C)cc2)cc1	Nrf2 inh inconclusive
COc1ccc([N+](=O)[O-])c(S(=O)(=O)c2ccccc2)n1	ATXN2 expr inh 11.9µM, A549 tox inconclusive, Nrf2 inh inconclusive (no result: S2 tox)
Cc1cccc(NC(=O)CSc2nc3sc(C)cc3c(=O)n2C)c1	Nrf2 inh 23µM
COc1ccc(Nc2ccc(S(=O)(=O)N3CCCCC3)cc2[N+](=O)[O-])cc1	A549 tox inconclusive, Nrf2 inh 7.3µM
O=C(Nc1cccc(S(=O)(=O)NC2=NCCC2)c1)c1ccc(C(F)(F)F)cc1	Nrf2 inh 18µM
COc1cc(C2NC(=O)NC(C)=C2C(=O)Nc2cc(C)cc(C)c2)ccc1O (configuration not stated)	none
Cc1ccc2c(c1)CN(CCC(=O)NCc1cc(C)n(C)n1)CC(C)O2 (configuration not stated)	none (no result: Nrf2 ARE act, ATXN2 expr inh, A549 tox, Nrf2 inh)
O=C(NC(=S)Nc1ccccc1N1CCCCC1)c1ccco1	none
Cc1cc(C)cc(OCCOCCn2c(-c3ccc(Cl)cc3)nc3ccccc3c2=O)c1	A549 tox inconclusive, Nrf2 inh inconclusive
CCOc1cccc(C(=O)Nc2ccc3oc(Cc4ccc(Cl)cc4)nc3c2)c1	A549 tox inconclusive, S2 tox inconclusive, Nrf2 inh 21µM
Cc1ccc(CNS(=O)(=O)c2ccc3c(c2)n(C)c(=O)n3C)cc1	Nrf2 inh 21µM
Cc1sc2ncn(/N=C/c3cn(-c4ccccc4)nc3-c3ccccc3)c(=O)c2c1C	none (no result: Nrf2 ARE act, ATXN2 expr inh, S2 tox)
O=C(Nc1nc(-c2ccncc2)cs1)C1c2ccccc2Oc2ccccc21	ATXN2 expr inh inconclusive, A549 tox inconclusive, Nrf2 inh 14.6µM
O=C(c1ccc(N2CCN(C(=O)c3ccc(F)c(F)c3)CC2)cc1)c1cccc(F)c1	ATXN2 expr inh inconclusive, Nrf2 inh 16.4µM
NNC(=O)CN1CCN(c2ncc(C(F)(F)F)cc2Cl)CC1	S2 tox inconclusive
COc1ccc([N+](=O)[O-])cc1NC(=O)C(C)NNC(=O)c1cccc([N+](=O)[O-])c1 (configuration not stated)	Nrf2 inh 16.4µM
O=C(c1ccccc1F)N1CCN(c2cccc(C(F)(F)F)c2)CC1	A549 tox inconclusive, Nrf2 inh 18.4µM
C=CC[C@@H](CC(=O)N[C@H](CO)Cc1ccccc1)C(=O)N[C@H](COC(=O)[C@H](CC=C)CC(=O)OC(C)(C)C)Cc1c[nH]c2ccccc12	ATXN2 expr inh inconclusive, A549 tox inconclusive, S2 tox 28µM, Nrf2 inh inconclusive
O=C1C(SCCO)=C(SCCO)C(=O)c2ccccc21	ATXN2 expr inh inconclusive, A549 tox inconclusive, Nrf2 inh 25.9µM (no result: S2 tox)
N#CC1(c2ccc(NC(=O)c3cccnc3NCc3ccncc3)cc2)CCCC1	none (no result: Nrf2 ARE act, A549 tox, S2 tox, Nrf2 inh)
O=C(NC(=S)Nc1ccccc1Cl)c1ccco1	Nrf2 ARE act 12.6µM, Nrf2 inh inconclusive
Cc1noc(C)c1S(=O)(=O)N(CC(=O)Nc1ccc(C(F)(F)F)cc1)c1ccc(C(C)C)cc1	S2 tox inconclusive, Nrf2 inh 16.4µM
N#Cc1c(NC(=O)CSc2ncn[nH]2)sc2c1CCCC2	ATXN2 expr inh inconclusive, S2 tox inconclusive, Nrf2 inh 4.1µM
COc1ccc(C(=O)CC2(O)C(=O)Nc3c(Cl)ccc(Cl)c32)cc1 (configuration not stated)	none (no result: Nrf2 ARE act, A549 tox, S2 tox, Nrf2 inh)
CCN1CCCC1CNCc1cc2ccc(SC)cc2nc1-c1cc(OC)ccc1OC (configuration not stated)	none (no result: Nrf2 ARE act, ATXN2 expr inh, A549 tox, Nrf2 inh)
